Screening results (PubChem)
KB-V1 cytotox: kills drug-selected multidrug resistant KB-V1 cells; KB-V1 MDR cells viability, CellTiter-Glo, 72 h; Potency, µM (doses to about 46.1 µM), most hits filed as cytotoxic; actives 3.4% (n = 400,000); also: % is scaled to controls: 0 for no effect and ±100 for the full control effect; nearly all actives have a fitted effect of over 60% in size
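KB-V1, DMEM (no phenol red) + 10% FBS; cpd pin-transferred, titration series; 72 h, 37 degrees C; CellTiter-Glo, luminescence. Data normalized, curve-fit.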
HT1080 IDH1KD tx: kills HT-1080 cells with IDH1 knockdown. HT-1080 IDH1 knockdown viability, ATP luminescence, 48 h. Potency, µM (highest dose often 46.1 µM), for the others: at the top dose activity, negative = toxicity, hits mostly cytotoxic. actives 2% (n = 360,000). AID 686971;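 also: 0% = DMSO wells and -100% = cell-free medium wells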
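% activity derives from luminescence (CellTiter-Glo), normalised to DMSO and no-cell wells. HT-1080-IDH1KD cells, 750/well, had 48 h compound exposure at 37 °C.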
KB-3-1 cytotox: KB-3-1 parental cell cytotoxicity; KB-3-1 viability, CellTiter-Glo ATP luminescence, 72 h; Potency, µM (top dose mostly 46.1 µM), usual class: cytotoxic; actives 1.4% (n = 400,000); AID 1347075; also: % is scaled to controls: 0 for no effect and ±100 for the full control effect; nearly all actives have a fitted effect of over 60% in size
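Parental KB-3-1 adenocarcinoma cells in phenol-red-free DMEM with 10% FBS were pin-treated with compounds at several concentrations, incubated 72 h at 37 °C, and viability read by CellTiter-Glo luminescence; concentration-effect curves were fitted after normalization.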
SW480 rerep: induces DNA re-replication in SW480 colon adenocarcinoma cells; SW480 DNA re-replication, Hoechst DNA content imaging, 48 h; Potency, µM (titrated, usually from 46.1 µM), for the others: at the highest dose re-replication activation, actives largely listed as activators; actives 1.8% (n = 340,000); AID 624297; also: % of control where 0% means no effect; nearly all actives have a fitted effect of over 55% in size
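First, 250 cells per well were seeded. Next, compound or vehicle (23 nL) was pinned in, plates sat 48 hr at 37 C. Finally Hoechst was added for 40 min before fluorescence scanning.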
MCF10A rerep: induces DNA re-replication in MCF 10a normal breast cells | AID 624296 | Potency, µM (series often up to 46.1 µM), without a hit: top-dose activity, positive = re-replication, most hits filed as activators | actives 2.9% (n = 350,000) | MCF 10A DNA re-replication, Hoechst nuclear intensity, 48 h; also: % of control where 0% means no effect; nearly all actives have a fitted effect of over 50% in size
HT1080-NT tox: kills 2HG-producing HT-1080-NT fibrosarcoma cells | HT-1080-NT fibrosarcoma viability, CellTiter-Glo ATP luminescence, 48 h | Potency, µM (series often up to 46.1 µM), inactives show at the top dose activity, negative = less viability, usual class: cytotoxic | actives 1.6% (n = 360,000) | AID 686970;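 also: NT is the 2HG producing partner of a matched IDH1 knockdown line; 0% = DMSO-treated cells and -100% = media-only wells without cells; nearly all actives have a fitted effect of over 55% in size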
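A 48-hour cytotoxicity screen used HT-1080-NT cells plated 2 hours before compound delivery. ATP-based CellTiter-Glo luminescence measured viability, normalized to DMSO and no-cell controls.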
* hit, by the source's call; i = inactive; ? = inconclusive; / = not tested or not shown; [ ] = another dose, or the depositor's remark. A selection: hits, their analogues and other compounds. The true share with any hit is near 7.9%. Calls follow the shape of the dose curve; as a rule, active = well fitted curve in the direction sought with a large enough effect; inconclusive = small, poorly fitted or top-dose-only effect, or another doubt; inactive = no such curve, though single readings can be large; an effect the other way counts as inactive or inconclusive. Potency is read from the fitted curve at half-maximal effect.

SMILES	KB-V1 cytotox	HT1080 IDH1KD tx	KB-3-1 cytotox	SW480 rerep	MCF10A rerep	HT1080-NT tox
CCOC(=O)CNC(=O)C1(/C=C/c2ccccc2)CC(=O)N1c1ccc(OC)cc1 (stereo not given)	i	8.8%	i	-9.2%	3.8%	5.4%
Cc1ccc(CNC(=O)CCCn2c(=O)c3ccccc3n(Cc3ccccc3C)c2=O)cc1	i	/	i	/	/	/
CCN(CC)CCCNc1nc2cc(OC)c(OC)cc2c2nc(-c3ccccc3)nn12	16.4µM*	?	23.1µM*	?	?	18.4µM*
CN(C)c1ccc(C(CNC(=O)Cc2ccc(Cl)cc2)N2CCOCC2)cc1 (stereo not given)	?	/	i	/	/	/
OCCN1CCN(CC/C=C2/c3ccccc3CSc3ccccc32)CC1	i	-21.3%	i	-9.8%	9.8%	-9.7%
NC(c1csc(Nc2nncc3ccccc23)n1)C1CCCCC1 (stereo not given)	?	23.1µM*	?	/	/	20.6µM*
Cc1ccc(C)c(N2CCN(C(=O)C3CCCN(S(=O)(=O)c4c(C)noc4C)C3)CC2)c1 (stereo not given)	i	-21.2%	?	2.7%	9.3%	0.4%
COc1cccc(NC(=O)CN(C)C(=O)/C=C/c2ccc(S(=O)(=O)N3CCCCCC3)cc2)c1	?	?	i	/	/	-14.7%
FC(F)(F)c1cc(-c2ccco2)nc(NCCc2ccccc2)n1	i	16.6%	i	?	18.4µM*	3.0%
COc1ccc2cc(CNc3ccc(C)cc3)c(=O)n(CC(=O)Nc3cccc(Cl)c3C)c2c1	i	/	i	/	/	/
COc1ccc(C(=O)Cn2nc(CNc3ccc(Br)cc3)[n+]3c2CCCCC3)cc1	i	?	20.6µM*	11.7%	?	?
Cc1cc(C(=O)NC2CCCc3c2cnn3-c2cccc(C)c2C)no1 (stereo not given)	?	?	1.84µM*	-0.1%	24.1%	-25.2%
Cc1nn2cc(-c3cccc(Cl)c3)cnc2c1Cl	5.8µM*	?	13µM*	6.51µM*	9.2µM*	0.0%
CC(C)c1ccc(N2C(=O)CSC23C(=O)N(Cc2cccc(F)c2)c2ccccc23)cc1 (stereo not given)	13µM*	/	20.6µM*	/	/	/
COc1ccc(NC(=O)CN2CCN(CC(=O)Nc3ccccc3Cl)CC2)cc1Cl	?	-0.8%	i	1.3%	10.6%	-1.1%
O=S(Cc1cc(Sc2ccccc2)nc(-c2ccccc2)n1)c1ccccc1 (stereo not given)	?	?	?	?	23.1µM*	?
O=C1CC(c2cccc([N+](=O)[O-])c2)c2c(ccc3ccccc23)N1 (stereo not given)	5.8µM*	11.6µM*	?	?	?	?
CC(C)c1cc(C(=O)OCC(=O)NC2CCS(=O)(=O)C2)c(O)c(C(C)C)c1 (stereo not given)	i	-1.9%	i	/	/	0.3%
O=C(Nc1cc(S(=O)(=O)N2CCOCC2)ccc1N1CCOCC1)c1ccccc1Cl	i	16.8%	i	3.3%	-1.3%	0.2%
O=C(/C=C/c1ccco1)NC(=S)Nc1nc(-c2ccc3ccccc3c2)cs1	5.17µM*	?	4.61µM*	?	1.16µM*	?
CC(C)(C)c1ccc(CN2N=Nc3ccccc3S2(=O)=O)cc1	8.2µM*	?	11.6µM*	?	?	?
CCOc1ccc(-n2c(SCc3nc(-c4ccc(C)cc4)no3)nnc2-c2ccncc2)cc1	?	10µM*	i	28.0%	?	?
CCn1cnc2c(cnn2-c2ccccc2)c1=O	10.3µM*	0.0%	?	3.8%	8.0%	-3.3%
COc1cccc(/C=N/Nc2ccc(S(=O)(=O)O)cc2)c1O	i	0.0%	i	-4.1%	-3.4%	11.3%
N#Cc1ccc(OCC(O)CN2CCC(C(O)(c3ccccc3)c3ccccc3)CC2)cc1 (stereo not given)	i	?	i	?	?	-8.1%
SMILES	KB-V1 cytotox	HT1080 IDH1KD tx	KB-3-1 cytotox	SW480 rerep	MCF10A rerep	HT1080-NT tox
COc1cccc(/C=N/N2CCN(c3ccccc3OC)CC2)c1	11.6µM*	-8.5%	i	-16.7%	-1.5%	15.1%
COc1ccc(-n2cc(C(=O)OCc3ccc(F)c(F)c3)c3ccccc3c2=O)cc1	i	/	i	/	/	/
CC/C(=C\c1oc2cc3ccccc3cc2[n+]1CC)Nc1ccccc1	20.6µM*	?	i	18.4µM*	23.1µM*	-28.6%
O=[N+]([O-])c1ccccc1/C=N/N1CCN(c2ccccn2)CC1	14.6µM*	-1.1%	i	-3.2%	28.3%	1.3%
Cc1cc(C)cc(NC(=O)Nc2c[nH]c(=O)[nH]c2=O)c1	i	/	i	/	/	/
COc1ccc(CCN2C(=O)NC(NC(=O)c3ccccc3OC)(C(F)(F)F)C2=O)cc1OC (stereo not given)	i	/	i	/	/	/
COC(=O)c1cc(O)cc(OC)c1Oc1cc(C)cc(O)c1C(=O)O	i	?	?	?	?	23.1µM*
COc1ccc(C(=O)/C=C/c2cccc(OCc3ccccc3)c2)cc1CSCC(=O)O	?	?	?	21.0%	11.6%	-7.5%
Cc1cccc(NC(=S)NC2CCCCCC2)c1C	18.4µM*	-5.2%	i	-0.2%	11.0%	-1.0%
CCCc1ccc(OC(C)c2nc(-c3ccc(-n4cccc4)cc3)no2)cc1 (stereo not given)	i	/	i	/	/	/
COc1ccc2c(c1)C(CC(C)=O)N(c1ccc(-c3cccnc3)cc1)C(c1ccsc1)=C2 (stereo not given)	i	-18.3%	i	/	/	-6.4%
CCS(=O)(=O)c1ncc(N(Cc2ccco2)Cc2ccccc2F)c(C(=O)Nc2cccc(Cl)c2)n1	i	/	i	/	/	/
Cc1nn(-c2ccccc2)c(C)c1/C=N/NC(=O)c1cc(-c2ccccc2)n[nH]1	?	?	0.411µM*	?	?	0.731µM*
O=C(COC(=O)/C=C/c1ccccc1Cl)NC1CC1	i	-7.8%	i	/	/	4.2%
Cc1nnc2ccc(-c3cccc(NS(=O)(=O)c4ccccc4Cl)c3)nn12	i	-12.2%	?	-8.3%	?	-28.3%
CCc1cccc(C)c1NC(=O)CCCn1c(C)c2cnn(-c3ccccc3)c(=O)c2c1C	i	/	i	/	/	/
CN(C)CCNC(=O)c1cccc2ccc(-c3ccc(-c4ccccc4)cc3)nc12	11.6µM*	?	?	?	?	-4.1%
Cc1cccc(NC(=O)c2cc(NC(=O)C3CC=CCC3C(=O)O)ccc2N2CCOCC2)c1 (stereo not given)	i	12.0%	i	0.4%	-3.2%	6.4%
C=C1c2nc3ccccc3n2C=C(c2ccc(C)cc2)N1c1ccccc1	?	18.4µM*	16.4µM*	?	4.61µM*	20.6µM*
FC(F)(F)c1cccc(CN2CCC(c3cc(-c4cccs4)n[nH]3)CC2)c1	?	5.17µM*	?	?	13µM*	7.31µM*
CCOc1ccc(-c2cn3c(n2)sc2cc(C(=O)NCCCN4CCCCC4)ccc23)cc1	20.6µM*	/	?	/	/	/
COc1cccc(/C=N/n2c(=O)[nH]c3ccccc32)c1OC	i	-3.5%	i	4.11µM*	12.4%	-12.2%
